We go through 83 molecules from PubChem BioAssay AID652068 (The Scripps Research Institute Molecular Screening Center, 2013).

As usually defined, the inhibition is the share of the control response that was lost under treatment.

The campaign covered roughly 4,300 compounds. About 4,000 (93%) were called active. The set was probably picked from earlier hits. Only a sample is shown. A number with no mark means an inactive call.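 The calls were made as follows: active = inhibition above its plate's cutoff, the mean test-well inhibition plus 3 SD (cut at about 4.8% in these data); inactive = the rest.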

This experiment can be described thus: DNA CAG/GTC dye complex inhibitors – biochemical, fluorescence, TO-PRO-1 dye, d(CAG) DNA oligo, counter-screen for rCAG RNA repeat binder project (AID 652068).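 Also: 0% = DNA dye mix with DMSO and 100% = 100 µM mitoxantrone; hits displace the dye from DNA and so lower well fluorescence.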 The conditions noted are these: d(CAG) DNA oligo TO-PRO-1 dye displacement, at 3 µM, hits give high values. In general terms: A counterscreen serves to expose hits that act by an unwanted route or on another target.
In the case of `CC(=O)Nc1ccc(-c2csc(NC(=O)Nc3ccccc3)n2)cc1`, the inhibition is 22.8% (active).

In the case of `Cc1ccc(NC(=O)CSc2sc3c(O)cc(=O)[nH]c3c2C#N)cc1C`, the inhibition was 11.8% (active).

Take `Cc1ccc(SC(CC(=O)c2ccc(C(C)(C)C)cc2)C(=O)O)cc1` (stereo not drawn): the inhibition is 12.6% (active).

For the molecule `Cc1ccc(S(=O)(=O)Nc2nc3ccccc3s2)cc1[N+](=O)[O-]`, the inhibition is 6.62% (active).

On to `NC(=O)c1c(Nc2nc3c(F)cccc3s2)sc2c1CCCC2`, for which the inhibition was 14.3% (active).

For the molecule `CC(Oc1ccc2ccccc2c1)C(=O)NNC(=S)NC(=O)c1ccco1` (stereo not drawn), the inhibition was 11.8% (active).

For the molecule `CC1(C(=O)NS(=O)(=O)c2ccc(C#N)cc2)CCN1C(=O)c1ccc(C2CCCCC2)cc1` (stereo not drawn), the inhibition was 14.9% (active).

In the case of `Cc1ccc2cc(/C=N/Nc3ccc(C(=O)O)cc3)c(Cl)nc2c1`, the inhibition is 12% (active).

Turning to `Cc1ccc(/C=C/C(=O)Nc2ccc([N+](=O)[O-])c(NC(=O)/C=C/c3ccc(C)o3)c2)o1`, the inhibition is 24.9% (active).

Regarding `CC(C)(C)C1C/C(=C/c2ccco2)C(=O)/C(=C/c2ccco2)C1` (stereo not drawn), the inhibition was 17.1% (active).

In the case of `COc1ccc(S(=O)(=O)NC(=O)C2(C)CCN2C(=O)c2ccccc2CCc2ccccc2)cc1` (stereo not drawn), the inhibition was 6.35% (active).

As for `Cc1nnc(SC(C(=O)Nc2cc(Cl)cc(Cl)c2)c2ccccc2)[nH]c1=O` (stereo not drawn), the inhibition is 28% (active).

For the molecule `CCOc1ccc(-n2c(SCC(=O)Nc3cc(C(=O)O)ccc3Cl)nc3ccccc3c2=O)cc1`, the inhibition is 19.2% (active).

For the molecule `CCc1ccc(OC(C)C(=O)Nc2ccc(S(=O)(=O)Nc3cc(C)on3)cc2)cc1` (stereo not drawn), the inhibition is 5.12% (active).

With `C[C@H]([C@@H](O)[C@@H](O)[C@@H](C)C(C)(C)C)[C@H]1CC[C@H]2C3CC[C@H]4C[C@H](OS(=O)(=O)O)[C@@H](OS(=O)(=O)O)C[C@]4(C)[C@H]3CC[C@]12C` (stereo partly drawn), the inhibition was 61.2% (active).

`O=C(Nc1ccc2c(c1)CCC2)c1cccc(S(=O)(=O)Nc2ccccc2Cl)c1`: the inhibition was 10.7% (active).

For `Cc1cc2nc(-c3ccco3)c(Cc3cccc(F)c3)n2c(C)c1Br`, the inhibition is 11.8% (active).

With `O=C(COc1ccccc1Cl)Nc1ccc(C(=O)c2ccc(C(=O)O)cc2)cc1`, the inhibition was 3.95%.

On to `Cc1cc(N2C(=O)C(O)=C(C(=O)c3ccc(C)o3)C2c2ccc(OCc3ccccc3)cc2)no1` (stereo not drawn), for which the inhibition is 23.8% (active).

Turning to `CC(=O)Nc1ccc(S(=O)(=O)Nc2nc(-c3ccc(C(C)(C)C)cc3)cs2)cc1`, the inhibition is 30.7% (active).

Consider `COc1ccc(-c2cc(=O)oc3cc(OCC(=O)N[C@@H](Cc4c[nH]c5ccccc45)C(=O)O)ccc23)cc1`, for which the inhibition was 26.4% (active).

In the case of `Cc1cc(C)cc(OCC(=O)Nc2cc(NC(=O)COc3cc(C)cc(C)c3)cc(C(=O)O)c2)c1`, the inhibition was 39.1% (active).

Consider `O=c1ccc2c(-c3ccccc3S(=O)(=O)O)c3ccc(O)c(O)c3oc-2c1O`, for which the inhibition was 69.2% (active).

Consider `COc1ccc(S(=O)(=O)/N=C2\C=C(NS(=O)(=O)c3ccccc3)C(=O)c3ccccc32)cc1`, for which the inhibition is 56.1% (active).

For the molecule `Cc1ccc(CNC(=O)C2CCN(S(=O)(=O)c3ccc4nc5c(c(C(=O)O)c4c3)CC(C)CC5)CC2)cc1` (stereo not drawn), the inhibition is 11.1% (active).

As for `COc1ccc(/C=C/C(=O)c2ccc(NS(=O)(=O)c3ccc(C)cc3)cc2)cc1O`, the inhibition is 18.4% (active).

Regarding `CC(C)c1ccc(CC(=O)N2CCC2(C)C(=O)NS(=O)(=O)c2ccc(C(C)(C)C)cc2)cc1` (stereo not drawn), the inhibition is 25.3% (active).

Turning to `NC(c1csc(NC(=O)Nc2cccc(C(F)(F)F)c2)n1)C1CCCCC1` (stereo not drawn), the inhibition is 4.91% (active).

As for `N#Cc1c(-c2ccccc2)nc(SCc2cccc(C(F)(F)F)c2)[nH]c1=O`, the inhibition was 50% (active).

As for `O=C(O)c1[nH]c2ccccc2c1C(c1cccc(O)c1)c1c(C(=O)O)[nH]c2ccccc12`, the inhibition is 12.6% (active).

For the molecule `O=C(Nc1nc(-c2ccco2)c(-c2ccco2)s1)c1ccco1`, the inhibition is 16.6% (active).

Take `CC(Oc1ccc2c(-c3ccccc3)cc(=O)oc2c1)C(=O)NC(Cc1c[nH]c2ccccc12)C(=O)O` (stereo not drawn): the inhibition was 16.9% (active).

Consider `COc1ccc(C(N)c2csc(NC(=O)Nc3cccc(C(F)(F)F)c3)n2)cc1` (stereo not drawn), for which the inhibition is 10.1% (active).

`CC(C(=O)Nc1ccc(O)c(C(=O)O)c1)N1C(=O)/C(=C/c2cccs2)SC1=S` (stereo not drawn): the inhibition is 42.3% (active).

On to `Cc1ccc(CSc2nc(-c3ccccc3)c(C#N)c(=O)[nH]2)cc1`, for which the inhibition was 28.7% (active).

With `N#CCC(=O)Nc1ccc(C(=O)OCC(=O)Nc2sc3c(c2C#N)CCCC3)cc1`, the inhibition was 17% (active).

Consider `Cc1cc(NS(=O)(=O)c2ccc(NC(=O)CSc3nnc(-c4ccc(C(C)(C)C)cc4)n3Cc3ccco3)cc2)nc(C)n1`, for which the inhibition was 4.42% (active).

For the molecule `O=C(COC(=O)c1ccc(NS(=O)(=O)c2cccs2)cc1O)Nc1ccc(F)cc1`, the inhibition is 5.07% (active).

Consider `CCc1nnc(NS(=O)(=O)c2ccc(N=Cc3c(C)[nH]n(-c4ccc(C)cc4)c3=O)cc2)s1`, for which the inhibition is 32.2% (active).

As to `O=C(NC(=S)Nc1ccccc1C(=O)O)c1ccc(-c2ccc(Br)cc2)o1`, the inhibition is 40.4% (active).

As to `CCn1c(SCC(=O)Nc2ccc(S(=O)(=O)Nc3onc(C)c3C)cc2)nnc1-c1ccccc1`, the inhibition was 6.29% (active).

Regarding `O=C(O)c1ccccc1/C=N/Nc1ccc(S(=O)(=O)Nc2ccc(Cl)cc2)cc1[N+](=O)[O-]`, the inhibition was 27.1% (active).

In the case of `COc1ccc(Br)cc1/C=N/Nc1ccc(S(=O)(=O)Nc2ccccc2C(=O)O)cc1[N+](=O)[O-]`, the inhibition was 71.3% (active).

For the molecule `CCCOc1ccc(Cn2c(O)cc(=O)[nH]c2=O)cc1`, the inhibition was 6.06% (active).

For the molecule `O=C(NNc1c2ccccc2nc2ccccc12)c1cc2ccccc2cc1O`, the inhibition was 27.7% (active).

Turning to `CCCCC[C@@H]1C=C(C(=O)O)[C@H](c2ccc(C#N)cc2)N1S(=O)(=O)c1ccc(C)cc1`, the inhibition was 20.6% (active).

Regarding `CCOC(=O)C1Nc2ccc(C(F)(F)F)cc2C2C=CCC12` (stereo not drawn), the inhibition was 9.84% (active).

As for `COc1cccc2sc(NNC(=O)c3nc4ccccc4s3)nc12`, the inhibition is 42.1% (active).

In the case of `N#Cc1c(NC(=O)C2CC(Cl)=CCC2C(=O)O)sc2c1CCCCC2` (stereo not drawn), the inhibition was 9.19% (active).

For `O=C(Cc1ccccc1)Nc1ccc(C(=O)Nc2ccccc2C(=O)O)cc1`, the inhibition was 10.5% (active).

For the molecule `O=C1c2cccc3cccc(c23)C(=O)N1CCCCCc1n[nH]c(=S)o1`, the inhibition is 6.52% (active).

As to `Cc1ccc(C(C)C)c(OCCSc2nc3ccccc3n2CC(=O)O)c1`, the inhibition was 10.7% (active).

`O=C(N/N=C/c1c(Cl)[nH]c2ccccc12)c1sc2ccccc2c1Cl`: the inhibition is 17.5% (active).

Regarding `COc1ccc(Cl)cc1-n1c(=S)sc2c(=O)n(-c3ccc(F)cc3)c(SCC(=O)O)nc21`, the inhibition is 8.24% (active).

As for `CCC(C)Cn1c(O)cc2nn(-c3nc4ccccc4s3)c(=O)c-2c1C` (stereo not drawn), the inhibition is 30.4% (active).

In the case of `Cc1ccc(-n2ncc3c(Nc4cccc(C(=O)O)c4)ncnc32)cc1`, the inhibition is 4.92% (active).

Regarding `CC1(C(=O)NS(=O)(=O)c2ccc3ccccc3c2)CCN1C(=O)C1(c2ccc(Cl)cc2)CCC1` (stereo not drawn), the inhibition is 31.7% (active).

With `COc1ccc(COC(=O)NC(C(=O)O)c2ccccc2)cc1` (stereo not drawn), the inhibition is 1.1%.

Consider `O=C(Nc1ccc(S(=O)(=O)Nc2nccs2)cc1)c1cc(-c2ccncc2)nc2ccccc12`, for which the inhibition was 29.6% (active).

With `O=C(O)CC/C(=C\c1cc2c(cc1Br)OCO2)c1nc2ccccc2s1`, the inhibition is 13.3% (active).

With `O=C(c1cccnc1)N(c1cc2sc(=O)oc2c2ccccc12)S(=O)(=O)c1ccccc1`, the inhibition was 20.1% (active).

Consider `Cc1cccc(C)c1NC(=O)C(c1ccc(C(F)(F)F)cc1)n1c(=O)c(-c2ccco2)nc2ccccc21` (stereo not drawn), for which the inhibition is 7.75% (active).

Turning to `Cc1noc(NS(=O)(=O)c2ccc(NC(=O)c3oc4ccc(F)cc4c3C)cc2)c1C`, the inhibition is 25.4% (active).

On to `CCOc1cc(C)ccc1OCc1nnc(SCC(=O)Nc2cccc(C(=O)O)c2)n1-c1ccccc1`, for which the inhibition is 11.8% (active).

With `CC1(C(=O)NS(=O)(=O)c2ccccc2)CCN1C(=O)Cc1ccc(-c2ccccc2)cc1` (stereo not drawn), the inhibition is 7.2% (active).

On to `Cc1ccc(-n2c(SCC(=O)Nc3ccc(S(=O)(=O)Nc4nccs4)cc3)nnc2-c2ccccn2)cc1`, for which the inhibition is 23.8% (active).

As for `O=C(COc1ccc([N+](=O)[O-])cc1)Nc1cccc(C(=O)Nc2ccccc2C(=O)O)c1`, the inhibition is 24.8% (active).

For the molecule `Cc1ccccc1OCC(=O)Nc1nnc(S(=O)(=O)N2CCCC2)s1`, the inhibition was 10.8% (active).

Take `CC(C)=CCCC1(C)C=Cc2c(ccc3c2[nH]c2cc(O)c(C)cc23)O1` (stereo not drawn): the inhibition is 15.3% (active).

Consider `O=C(O)CCn1cc(/C=C/C(=O)c2ccc(Cl)cc2)c(-c2cccc(Br)c2)n1`, for which the inhibition is 53.6% (active).

With `Cc1ccc(S(=O)(=O)N2[C@@H](c3ccc(Br)cc3)C(C(=O)O)=C[C@H]2CC2CCCC2)cc1`, the inhibition is 34.4% (active).

Regarding `COc1ccc(Cc2nnc(SCC(=O)Nc3ccc(C)c(Cl)c3)[nH]c2=O)cc1`, the inhibition is 24.4% (active).

Turning to `CN(C)S(=O)(=O)c1cccc(-c2nn(-c3ccccc3)cc2/C=C2\SC(=S)N(CC(=O)O)C2=O)c1`, the inhibition is 55.3% (active).

For `O=C(NNC(=S)NC(=O)c1cn(-c2ccccc2)nc1-c1ccccc1)c1ccncc1`, the inhibition is 15.3% (active).

Turning to `O=C(CCCN1C(=O)/C(=C\c2ccco2)SC1=S)Nc1cccc2ccccc12`, the inhibition was 13.7% (active).

With `CN1CCN(S(=O)(=O)c2cccc(C(=O)Nc3sccc3C#N)c2)CC1`, the inhibition is 7.1% (active).

Regarding `Cc1ccc(C(=O)O)cc1-c1ccc(/C=C2\SC(=O)N(CC(=O)Nc3ccc4c(c3)OCO4)C2=O)o1`, the inhibition was 59.2% (active).

As to `COc1ccc(NS(=O)(=O)c2cc(NC(=O)CC(=O)c3ccc([N+](=O)[O-])cc3)ccc2C)cc1`, the inhibition was 19% (active).

As to `Cc1ccc(C(=O)/C=C/Nc2ccc(S(=O)(=O)Nc3onc(C)c3C)cc2)cc1`, the inhibition was 16.3% (active).

Take `COc1cc(C2CC(=O)N3CN(Cc4ccccc4)CSC3=C2C#N)ccc1OCc1ccccc1` (stereo not drawn): the inhibition was 12.4% (active).

With `Fc1cccc(Cc2c(-c3cccc(Cl)c3)nc3ccc(Br)cn23)c1`, the inhibition was 12.8% (active).

Turning to `Cc1ccc(-c2nn(-c3ccccc3)cc2/C=C2\SC(=S)N(CCCCCC(=O)O)C2=O)o1`, the inhibition was 28.4% (active).

For the molecule `CCOC(=O)c1ccccc1N1C(=O)C2Sc3[nH]c(=O)sc3C(/C=C/c3ccccc3)C2C1=O` (stereo not drawn), the inhibition is 18.1% (active).
